# Results filed as inconclusive are left out. A call without a number means that no potency is given here. Unmarked numbers belong to inactive results. Activity calls are given as the source filed them. Unless noted, calls follow the shape of the dose curve; as a rule, active = well fitted curve in the direction sought with a large enough effect in the repeat runs; inconclusive = weak or mixed curves; inactive = no such curve, though single readings can be large; an effect the other way counts as inactive or inconclusive.
# Legend:
# [1] = qHTS assay to identify small molecule that activate the aryl hydrocarbon receptor (AhR) signaling pathway - cell viability counter screen (AID 743086); also: nearly all actives have a fitted effect of over 45% in size; also: potency is read from the fitted curve at half-maximal effect
# Summary of the method: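 HepG2-AhR-luc (HG2L7.5c1) cells, 4000/well, treated 24 h at 37 C with compound; viability measured as CellTiter-Fluor fluorescence after 30 min in the same wells as the luciferase read.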
# [2] = qHTS assay to identify small molecule antagonists of the peroxisome proliferator-activated receptor gamma (PPARg) signaling pathway - cell viability counter screen (AID 743194); also: nearly all actives have a fitted effect of over 55% in size
# Summary of the method: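 Cytotoxicity counter screen in PPARg-bla HEK293H cells, same wells as reporter assay. Compounds plus 50 nM rosiglitazone (final) for 17 h at 37 C, then viability read by CellTiter-Glo luminescence.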
# [3] = qHTS assay for small molecule agonists of the antioxidant response element (ARE) signaling pathway - cell viability counter screen (AID 743203; calls by dose curve; also: nearly all actives have a fitted effect of over 55% in size; also: potency is read from the fitted curve at half-maximal effect)
# Summary of the method: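 ARE-bla HepG2 cells were plated, rested 5 h at 37C/5% CO2, then exposed to compounds in DMSO for 16 h. Viability was read as CellTiter-Glo luminescence after 30 min at room temperature, in the same wells as the ARE screen.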
# [4] = qHTS assay for small molecule activators of the heat shock response signaling pathway - cell viability counter screen (AID 743209); also: nearly all actives have a fitted effect of over 50% in size
# Summary of the method: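 HSE-bla HeLa cells plated overnight, then exposed to Tox21 compounds (23 nL in DMSO) for 5 h at 37 C. After the bla reporter read, CellTiter-Glo was added in the same wells and luminescence read after 30 min at room temperature.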
# [5] = qHTS assay for small molecule activators of the heat shock response signaling pathway (AID 743210; active = well fitted activation curve with a large enough effect in the signal ratio in the repeat runs, with a control signal flat, not every such curve was filed as active; the % refers to the signal ratio; also: series mostly up to about 63 µM)
# Summary of the method: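 HSE-bla HeLa cells (beta-lactamase reporter under heat shock response elements), plated overnight, then exposed to compounds 5 h at 37 C; LiveBLAzer B/G FRET substrate added, 2.5 h at room temperature, fluorescence intensity read.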
# [6] = qHTS assay to identify small molecule agonists of the peroxisome proliferator-activated receptor delta (PPARd) signaling pathway - cell viability counter screen (AID 743211); also: nearly all actives have a fitted effect of over 55% in size; also: potency is read from the fitted curve at half-maximal effect
# Summary of the method: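 Tox21 library compounds, delivered in DMSO, were incubated 17 h with PPARd-bla HEK293H cells; cytotoxicity was taken from CellTiter-Glo luminescence read 30 min after reagent addition.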
# [7] = qHTS assay to identify small molecule antagonists of the peroxisome proliferator-activated receptor delta (PPARd) signaling pathway - cell viability counter screen (AID 743213); also: nearly all actives have a fitted effect of over 50% in size
# Summary of the method: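 Viability counter-screen, qHTS format: PPARd-bla HEK293H, L165041 300 nM final, 17 h compound exposure at 37 C, CellTiter-Glo luminescence after 30 min RT.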
# [8] = molecular target: Bile acid receptor (Homo sapiens) (UniProt Q96RI1); assay: qHTS assay to identify small molecule antagonists of the farnesoid-X-receptor (FXR) signaling pathway (AID 743217; active = well fitted inhibition curve with a large enough effect in the signal ratio in the repeat runs, not every such curve was filed as active; the % refers to the signal ratio; also: potency is read from the fitted curve at half-maximal effect)
# Sequence of Bile acid receptor (Homo sapiens) (Q96RI1 whole entry, looked up): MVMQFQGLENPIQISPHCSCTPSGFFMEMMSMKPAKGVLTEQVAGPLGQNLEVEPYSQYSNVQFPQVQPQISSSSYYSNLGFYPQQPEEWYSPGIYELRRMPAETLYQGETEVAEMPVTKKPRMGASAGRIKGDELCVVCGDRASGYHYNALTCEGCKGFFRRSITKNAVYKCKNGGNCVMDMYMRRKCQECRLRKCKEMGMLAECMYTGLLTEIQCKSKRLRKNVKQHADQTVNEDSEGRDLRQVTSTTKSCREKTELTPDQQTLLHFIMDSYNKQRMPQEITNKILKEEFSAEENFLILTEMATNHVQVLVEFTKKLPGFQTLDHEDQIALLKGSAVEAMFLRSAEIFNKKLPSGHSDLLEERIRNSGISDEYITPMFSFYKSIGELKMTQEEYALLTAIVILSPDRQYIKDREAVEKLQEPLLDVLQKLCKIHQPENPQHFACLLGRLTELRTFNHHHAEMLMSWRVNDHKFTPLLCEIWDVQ
# Summary of the method: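 FXR-UAS-bla HEK 293T cells (beta-lactamase reporter) given compound plus chenodeoxycholic acid (50 uM final), 16 h at 37C. LiveBLAzer B/G FRET substrate added for 2 h at room temperature; fluorescence read.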
# [9] = qHTS assay to identify small molecule agonists of the farnesoid-X-receptor (FXR) signaling pathway - cell viability counter screen (AID 743218); also: nearly all actives have a fitted effect of over 45% in size; also: potency is read from the fitted curve at half-maximal effect
# Summary of the method: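 FXR-UAS-bla HEK 293T cells exposed to compounds for 16 h at 37C. Cytotoxicity read in the same wells by CellTiter-Glo luminescence after 30 min at room temperature, following the beta-lactamase FRET read.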
# [10] = qHTS assay to identify small molecule antagonists of the farnesoid-X-receptor (FXR) signaling pathway - cell viability counter screen (AID 743221; active = well fitted cell-killing curve with a large enough effect in the repeat runs, not every such curve was filed as active; also: nearly all actives have a fitted effect of over 50% in size; also: potency is read from the fitted curve at half-maximal effect)
# Summary of the method: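 Cytotoxicity is taken from ATP luminescence (CellTiter-Glo, 30 min, room temperature) in FXR-bla HEK 293T cells previously incubated 16 h at 37 C with compound and chenodeoxycholic acid at 50 uM final.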
# [11] = molecular target: Vitamin D3 receptor (Homo sapiens) (UniProt P11473); assay: qHTS assay to identify small molecule agonists of the vitamin D receptor (VDR) signaling pathway (AID 743222; calls by dose curve; also: potency is read from the fitted curve at half-maximal effect)
# Sequence of Vitamin D3 receptor (Homo sapiens) (P11473 whole entry, looked up): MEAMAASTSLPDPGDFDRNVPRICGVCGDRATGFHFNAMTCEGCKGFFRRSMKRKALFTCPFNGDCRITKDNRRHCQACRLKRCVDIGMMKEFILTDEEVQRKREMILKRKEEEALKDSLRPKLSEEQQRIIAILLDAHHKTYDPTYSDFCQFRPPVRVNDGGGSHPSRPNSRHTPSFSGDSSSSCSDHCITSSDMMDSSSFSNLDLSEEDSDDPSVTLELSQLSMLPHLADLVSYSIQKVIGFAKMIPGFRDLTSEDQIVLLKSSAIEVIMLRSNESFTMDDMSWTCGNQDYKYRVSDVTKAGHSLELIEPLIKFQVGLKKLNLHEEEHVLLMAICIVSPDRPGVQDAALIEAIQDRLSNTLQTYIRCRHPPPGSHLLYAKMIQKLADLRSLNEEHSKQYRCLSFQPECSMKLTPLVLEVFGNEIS
# Summary of the method: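 VDR-bla cells plated 4 h at 37 C, then exposed to compounds for 16 h at 37 C. Beta-lactamase reporter activity measured by fluorescence after 2 h room-temperature loading with LiveBLAzer B/G FRET substrate.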
# [12] = qHTS assay to identify small molecule agonists of the vitamin D receptor (VDR) signaling pathway - cell viability counter screen (AID 743224); also: nearly all actives have a fitted effect of over 50% in size; also: potency is read from the fitted curve at half-maximal effect
# Summary of the method: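 VDR-bla cells, 4 h after plating, exposed to compounds for 16 h at 37C; viability then read in the same wells as CellTiter-Glo luminescence after 30 min at room temperature, following the bla FRET read.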
# [13] = molecular target: Aryl hydrocarbon receptor (Homo sapiens) (UniProt P35869); assay: qHTS assay to identify small molecule that activate the aryl hydrocarbon receptor (AhR) signaling pathway (AID 743085); also: nearly all actives have a fitted effect of over 15% in size; also: potency is read from the fitted curve at half-maximal effect;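 as to activation: HG2L7.5c1 human HepG2 liver cells with stably integrated DRE-driven firefly reporter; series mostly up to about 70 µM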
# Sequence of Aryl hydrocarbon receptor (Homo sapiens) (P35869 whole entry, looked up): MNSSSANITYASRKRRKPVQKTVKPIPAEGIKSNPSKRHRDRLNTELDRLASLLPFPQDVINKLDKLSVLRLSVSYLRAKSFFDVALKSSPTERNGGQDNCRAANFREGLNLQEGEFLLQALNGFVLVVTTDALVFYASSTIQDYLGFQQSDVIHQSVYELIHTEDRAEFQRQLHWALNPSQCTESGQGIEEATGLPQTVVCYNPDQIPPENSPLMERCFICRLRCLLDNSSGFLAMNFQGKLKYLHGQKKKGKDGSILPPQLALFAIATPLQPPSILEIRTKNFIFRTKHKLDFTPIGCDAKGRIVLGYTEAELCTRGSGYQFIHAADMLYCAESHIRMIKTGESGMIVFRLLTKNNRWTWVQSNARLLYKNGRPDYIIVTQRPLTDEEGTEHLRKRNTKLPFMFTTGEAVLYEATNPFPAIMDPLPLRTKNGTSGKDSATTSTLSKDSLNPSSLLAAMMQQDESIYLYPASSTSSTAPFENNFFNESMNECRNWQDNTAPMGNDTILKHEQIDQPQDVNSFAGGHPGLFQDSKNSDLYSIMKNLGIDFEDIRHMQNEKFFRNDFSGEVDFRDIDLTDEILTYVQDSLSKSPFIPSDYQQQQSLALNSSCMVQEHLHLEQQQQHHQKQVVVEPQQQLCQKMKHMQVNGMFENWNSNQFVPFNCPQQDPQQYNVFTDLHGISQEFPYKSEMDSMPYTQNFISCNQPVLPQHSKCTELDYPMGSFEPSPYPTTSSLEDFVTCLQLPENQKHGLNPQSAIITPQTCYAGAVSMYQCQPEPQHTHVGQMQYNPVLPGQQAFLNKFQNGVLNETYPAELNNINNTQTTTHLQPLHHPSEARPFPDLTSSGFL
# Summary of the method: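 A multiplexed format paired cell viability (CellTiter-Fluor fluorescence) with AhR-dependent luciferase output (ONE-Glo luminescence) in the same wells of HepG2 DRE-luc cells after 24 h compound exposure at 37C.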
# [14] = molecular target: Vitamin D3 receptor (Homo sapiens) (UniProt P11473); assay: qHTS assay to identify small molecule antagonists of the vitamin D receptor (VDR) signaling pathway (AID 743223; active = well fitted inhibition curve with a large enough effect in the signal ratio in the repeat runs, not every such curve was filed as active; the % refers to the signal ratio)
# Summary of the method: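 Quantitative HTS in VDR-bla reporter cells stimulated with 1alpha,25-dihydroxyvitamin D3, 3 nM final. Compound exposure 16 h, 37C, 5% CO2. Read-out: beta-lactamase FRET substrate fluorescence, 2 h RT.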
# [15] = qHTS assay for small molecule agonists of the antioxidant response element (ARE) signaling pathway (AID 743202; active = well fitted activation curve with a large enough effect in the signal ratio in the repeat runs, not every such curve was filed as active; the % refers to the signal ratio; also: potency is read from the fitted curve at half-maximal effect)
# Summary of the method: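 ARE-bla HepG2 cells (beta-lactamase reporter under the antioxidant response element), plated 5 hours, then exposed to compounds 16 hours at 37 C. LiveBLAzer B/G FRET substrate added for 2 hours at room temperature; fluorescence intensity read.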
# [16] = molecular target: Peroxisome proliferator-activated receptor delta (Homo sapiens) (UniProt Q03181); assay: qHTS assay to identify small molecule agonists of the peroxisome proliferator-activated receptor delta (PPARd) signaling pathway (AID 743212; calls by dose curve)
# Sequence of Peroxisome proliferator-activated receptor delta (Homo sapiens) (Q03181 whole entry, looked up): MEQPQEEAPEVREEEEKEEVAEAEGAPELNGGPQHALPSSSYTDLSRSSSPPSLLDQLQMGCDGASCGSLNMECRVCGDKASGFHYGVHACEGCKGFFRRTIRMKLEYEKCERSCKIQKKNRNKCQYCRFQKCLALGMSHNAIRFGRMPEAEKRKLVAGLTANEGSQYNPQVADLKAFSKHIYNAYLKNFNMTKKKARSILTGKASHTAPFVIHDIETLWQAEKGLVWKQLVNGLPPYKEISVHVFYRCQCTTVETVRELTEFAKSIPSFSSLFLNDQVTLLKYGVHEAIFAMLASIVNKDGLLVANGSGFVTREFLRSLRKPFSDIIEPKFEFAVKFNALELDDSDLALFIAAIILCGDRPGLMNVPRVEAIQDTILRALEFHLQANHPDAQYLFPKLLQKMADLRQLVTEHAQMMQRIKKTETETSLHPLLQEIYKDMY
# Summary of the method: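 GeneBLAzer UAS-bla HEK293H cells carrying a PPARδ construct were exposed to compounds at 37 °C. Beta-lactamase activity was read by FRET fluorescence after 2 h at room temperature with LiveBLAzer B/G substrate.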
# [17] = molecular target: Peroxisome proliferator-activated receptor delta (Homo sapiens) (UniProt Q03181); assay: qHTS assay to identify small molecule antagonists of the peroxisome proliferator-activated receptor delta (PPARd) signaling pathway (AID 743215; active = well fitted inhibition curve with a large enough effect in the signal ratio in the repeat runs, not every such curve was filed as active; the % refers to the signal ratio;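 also: cells stimulated with agonist L165041 at 300 nM final during compound exposure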; also: potency is read from the fitted curve at half-maximal effect)
# Summary of the method: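 PPARd-bla HEK293H cells (UAS-bla reporter) preincubated 5 h, then given compound plus 300 nM final L165041 agonist for 17 h at 37 C. Beta-lactamase activity read by LiveBLAzer B/G FRET substrate fluorescence after 2 h at room temperature.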
# [18] = molecular target: Peroxisome proliferator-activated receptor gamma (Homo sapiens) (UniProt P37231); assay: qHTS assay to identify small molecule agonists of the peroxisome proliferator-activated receptor gamma (PPARg) signaling pathway (AID 743094; active = well fitted activation curve with a large enough effect in the signal ratio in the repeat runs, not every such curve was filed as active; the % refers to the signal ratio; also: potency is read from the fitted curve at half-maximal effect)
# Sequence of Peroxisome proliferator-activated receptor gamma (Homo sapiens) (P37231 whole entry, looked up): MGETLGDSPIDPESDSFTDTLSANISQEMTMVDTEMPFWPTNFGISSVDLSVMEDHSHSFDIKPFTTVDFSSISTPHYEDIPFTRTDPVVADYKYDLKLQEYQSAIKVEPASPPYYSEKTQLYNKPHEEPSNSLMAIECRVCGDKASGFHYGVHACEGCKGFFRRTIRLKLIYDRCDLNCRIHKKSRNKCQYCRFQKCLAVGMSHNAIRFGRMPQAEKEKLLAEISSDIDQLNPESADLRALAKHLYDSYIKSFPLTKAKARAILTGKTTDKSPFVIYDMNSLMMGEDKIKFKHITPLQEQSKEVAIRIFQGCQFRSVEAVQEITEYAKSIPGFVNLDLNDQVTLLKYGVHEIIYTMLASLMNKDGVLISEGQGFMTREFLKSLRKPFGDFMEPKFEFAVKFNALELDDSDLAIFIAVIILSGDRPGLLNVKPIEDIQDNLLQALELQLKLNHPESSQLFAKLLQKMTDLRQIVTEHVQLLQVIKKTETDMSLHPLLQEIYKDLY
# Summary of the method: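 GeneBLAzer PPARg UAS-bla HEK293H cells were plated, rested 5 h, then exposed to compounds for 17 h at 37C. Beta-lactamase activity was read by LiveBLAzer B/G FRET substrate fluorescence after 1 h at room temperature.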
# [19] = molecular target: Peroxisome proliferator-activated receptor gamma (Homo sapiens) (UniProt P37231); assay: qHTS assay to identify small molecule antagonists of the peroxisome proliferator-activated receptor gamma (PPARg) signaling pathway (AID 743191; calls by dose curve; also: nearly all actives have a fitted effect of over 30% in size; also: potency is read from the fitted curve at half-maximal effect)
# Summary of the method: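 GeneBLAzer PPARg UAS-bla HEK293H cells, 5 h post-plating, exposed to compounds 17 h at 37C. LiveBLAzer B/G FRET substrate added for 1 h at room temperature; beta-lactamase reporter read by fluorescence intensity.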
# [20] = molecular target: Bile acid receptor (Homo sapiens) (UniProt Q96RI1); assay: qHTS assay to identify small molecule agonists of the farnesoid-X-receptor (FXR) signaling pathway (AID 743220; active = well fitted activation curve with a large enough effect in the signal ratio in the repeat runs, not every such curve was filed as active; the % refers to the signal ratio)
# Summary of the method: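 Beta-lactamase reporter under UAS control in GeneBLAzer FXR HEK 293T cells (5000/well) measured with LiveBLAzer FRET substrate after 2 h at room temperature. Compound exposure lasted 16 h at 37C.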
Structure (SMILES),Potency [1],Potency [2],Potency [3],Potency [4],Potency [5],Potency [6],Potency [7],Potency [8],Potency [9],Potency [10],Potency [11],Potency [12],Potency [13],outcome [14],Potency [15],Potency [16],Potency [17],Potency [18],Potency [19],Potency [20]
Nc1ccccc1S(=O)(=O)c1ccccc1,inactive,inactive,inactive,inactive,inactive,inactive,inactive,inactive,inactive,inactive,inactive,inactive,,,,,,,,
CCCNCC(O)COc1ccccc1C(=O)CCc1ccccc1 (stereo not given),,inactive,inactive,inactive,inactive,,,,,inactive,inactive,,inactive,inactive,,,,,,
COc1cc2c(cc1OC)C(C(C(=O)N(CCc1ccc(OC)c(OC)c1OC)CCc1ccc(OC)c(OC)c1OC)c1ccccc1)=NCC2 (stereo not given),8.41 µM (active),inactive,inactive,inactive,inactive,,inactive,,,inactive,,inactive,,inactive,inactive,inactive,inactive,,,
COC(=O)C1=C(C)NC(COC(N)=O)=C(C(=O)OC(C)C)C1c1cccc(Cl)c1Cl (stereo not given),,,inactive,inactive,,inactive,inactive,,inactive,inactive,29.8 µM (active),inactive,inactive,,,,,21.3 µM (active),,
CCN(CC)CCNc1ccc(CNC=O)c2sc3ccc(OC)cc3c(=O)c12,5.45 µM (active),,48.6 µM (active),inactive,inactive,,,,4.9 µM (active),,inactive,54.9 µM (active),,,,inactive,15.5 µM (active),,12.3 µM (active),
CCC(=O)O[C@]1(C(=O)CCl)[C@@H](C)C[C@H]2[C@@H]3CCC4=CC(=O)C=C[C@]4(C)[C@@]3(F)[C@@H](O)C[C@@]21C,inactive,inactive,inactive,inactive,inactive,inactive,inactive,,inactive,inactive,inactive,inactive,,,,,,inactive,inactive,
COc1ccc(C(=O)c2ccc(OC)cc2O)c(O)c1,inactive,,inactive,inactive,inactive,inactive,,,inactive,inactive,inactive,,,inactive,,inactive,,inactive,,
C[Si](C)(CCCN)O[Si](C)(C)CCCN,inactive,inactive,inactive,,inactive,inactive,inactive,,,inactive,,inactive,,inactive,,inactive,inactive,inactive,,
COc1ccnc(CS(=O)c2nc3ccc(OC(F)F)cc3[nH]2)c1OC (stereo not given),inactive,inactive,,inactive,inactive,,inactive,,inactive,inactive,,inactive,,,,inactive,inactive,inactive,inactive,
C=CC(=O)OCCOCCOC(=O)C=C,,,inactive,,,49.2 µM (active),,,,,,,inactive,,30.8 µM (active),,,,,
Clc1ccc2c(c1)CCc1cccnc1C2=C1CCNCC1,,inactive,,,inactive,26.6 µM (active),,29.8 µM (active),,29.8 µM (active),inactive,,inactive,,,inactive,29.8 µM (active),,inactive,inactive
CCCCCCCC#N,inactive,inactive,,,,inactive,,,inactive,inactive,,,,inactive,inactive,inactive,,inactive,inactive,
CCCCCC[C@@H](O)C/C=C\CCCCCCCC(=O)OC,inactive,inactive,inactive,inactive,inactive,inactive,inactive,,inactive,inactive,inactive,inactive,,,inactive,,,inactive,,
C#Cc1cccc(Nc2ncnc3cc(OCCOC)c(OCCOC)cc23)c1,,inactive,,inactive,inactive,inactive,inactive,inactive,inactive,inactive,,inactive,2.66 µM (active),,,inactive,,,inactive,inactive
CC(C)Nc1ccc(NC(C)C)c2c1C(=O)c1ccccc1C2=O,inactive,inactive,,inactive,inactive,inactive,inactive,inactive,,,inactive,inactive,,inactive,,inactive,inactive,inactive,,inactive
Brc1c2ccccc2cc2ccccc12,inactive,inactive,,inactive,,,inactive,,inactive,inactive,,inactive,,inactive,,,,49.5 µM (active),,
CCC(CC)Nc1ccc(C)c(C)c1,inactive,inactive,inactive,,,inactive,inactive,,inactive,inactive,,,,,inactive,,,inactive,inactive,
CCN(CC)CCNC(=O)c1cc(Br)c(N)cc1OC,inactive,inactive,,inactive,inactive,inactive,,,inactive,inactive,inactive,inactive,,inactive,inactive,inactive,,inactive,inactive,
COc1ccc(C(=O)Nc2nc3ccccc3c(NCc3ccccc3)c2C#N)cc1,,inactive,inactive,inactive,inactive,inactive,inactive,,inactive,inactive,,inactive,7.7 µM (active),,,,,,1.74 µM (active),
COc1cc2nc(N3CCN(C(=O)C4COc5ccccc5O4)CC3)nc(N)c2cc1OC (stereo not given),inactive,inactive,29.8 µM (active),inactive,inactive,,,,,inactive,inactive,inactive,,inactive,inactive,,,,,inactive
